# Measured values as given in PubChem BioAssay AID1376 (SRMLSC, 2008).
# Among all 220,000 compounds or so, about 530 (0.24%) were called active. The sample holds actives, similar compounds and a random draw of the others, so the mix is not that of the screen. Measured potencies and affinities stand elsewhere. A number with no mark means an inactive call. No stated cut-off is given here; in the data, active means inhibition above about 13%; inconclusive means no clear call, values can overlap the other calls; inactive means below that.
# Target: Bifunctional protein GlmU (Mycobacterium tuberculosis (strain ATCC 25618 / H37Rv)) (UniProt P9WMN3)
# Sequence (P9WMN3 whole entry, looked up): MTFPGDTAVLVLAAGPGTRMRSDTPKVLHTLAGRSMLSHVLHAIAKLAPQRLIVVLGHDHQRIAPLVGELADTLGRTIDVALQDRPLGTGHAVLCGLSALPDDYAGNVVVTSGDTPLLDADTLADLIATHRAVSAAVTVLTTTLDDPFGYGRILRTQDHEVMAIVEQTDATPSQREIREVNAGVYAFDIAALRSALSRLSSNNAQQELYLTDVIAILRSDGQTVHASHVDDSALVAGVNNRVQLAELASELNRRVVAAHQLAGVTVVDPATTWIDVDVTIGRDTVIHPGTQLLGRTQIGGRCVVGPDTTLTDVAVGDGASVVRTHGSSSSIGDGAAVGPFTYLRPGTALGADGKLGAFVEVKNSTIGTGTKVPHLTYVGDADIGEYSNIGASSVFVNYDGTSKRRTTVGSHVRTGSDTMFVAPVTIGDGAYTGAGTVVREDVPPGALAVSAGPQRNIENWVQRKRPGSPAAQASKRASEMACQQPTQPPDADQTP
# Assay: inhibition of mycobacterial GlmU enzyme – biochemical, glucosamine-1-phosphate acetyltransferase (AID 1376);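 further: 0% = complete reaction with vehicle and 100% = reaction without substrate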
# Settings: M. tuberculosis GlmU acetyltransferase enzyme assay; stronger effect = higher value;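 tested at 30 µM in the primary screen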
row,Compound,inhibition
1,CNC(=S)Nc1ccc(Nc2ccccc2)cc1,1.36%
2,Cc1ccc(NC(=O)CN2C(=O)N/C(=C/c3cc(C)n(-c4ccc(C(=O)O)cc4)c3C)C2=O)cc1,8.1%
3,CCC(=O)NC1=C(NC(C)c2ccccc2)C(=O)c2ccccc2C1=O (centres undefined),4.92%
4,O=C(NC12CC3CC(CC(C3)C1)C2)c1cccnc1,2.68%
5,Cc1ccc(/C=C2\SC(=S)N(/N=C/c3cc([N+](=O)[O-])ccc3O)C2=O)o1,46.9% (active)
6,CCCNC(=O)c1ccc(CNc2c(N3CCC(C(=O)OCC)CC3)c(=O)c2=O)cc1,-8.96%
7,CC(=O)c1ccc2c(c1)C1C=CCC1C(c1ccc(S(=O)(=O)N3CCOCC3)cc1)N2 (centres undefined),0.66%
8,CCCCCNC(=O)c1cc(S(=O)(=O)N2CCCC2)ccc1F,0.96%
9,N#Cc1cc(N)ccc1-n1cccc1,13.7% (active)
10,CC(C)CC(OC(=O)c1ccco1)C(=O)NC1CCCCC1 (centres undefined),14.8% (active)
11,CSc1nc(Cl)cc(N2CCOCC2)n1,3.3%
12,O=C(O)c1cc(-c2ccccc2)nc2nc(N3CCCCC3)sc12,-4.63%
13,O=C(NC1CC1)C1=C[C@@H](c2ccc(C(F)(F)F)cc2)C[C@@H](OCCCCO)O1,0.57%
14,Cc1ccc(O)c(CC(C)C)n1,6.41%
15,CCS(=O)(=O)N1CCN(CC(=O)NC2CCCCC2)CC1,2.03%
16,CN(CC(=O)Nc1ccc2c(c1)OCO2)S(=O)(=O)c1ccc2c(c1)CCC(=O)N2,2.93%
17,CN(C)c1ncc(S(=O)(=O)c2ccc(Cl)cc2)c(-c2ccccc2)n1,-0.58%
18,CC(=O)NC(CCS(C)(=O)=O)C(=O)Nc1ccc(Oc2ccccc2)cc1 (centres undefined),-3.46%
19,Cc1cc(C)n(-c2nc(C)nc(N)n2)n1,-5.19%
20,COc1cccc2c1NC(C(=O)O)C1CC=CC21 (centres undefined),60.8% (active)
21,N/C(=N\S(=O)(=O)c1cc(C(F)(F)F)cc(C(F)(F)F)c1)c1ccccc1,4.74%
22,N#CC1=C(N)N(c2ccccc2)C2=C(C(=O)CCC2)C1c1cccs1 (centres undefined),2.47%

row,Compound,inhibition
1,Cc1cc(/C=N/NC(=O)c2cccc(F)c2)c(C)n1-c1ccccc1,0.73%
2,CC(C)CNc1c(N)c(=O)oc2ccccc12,-2.95%
3,COc1ccc(COc2ccccc2C(N)=O)cc1F,3.33%
4,O=C(N/N=C/c1ccc(-c2ccc([N+](=O)[O-])cc2)o1)c1cccnc1,7.58%
5,Cc1cc(C=O)c(C)n1-c1cccc(C(=O)O)c1,6.93%
6,Cc1ccc(OCc2ccc(C(=O)Nc3nc4ccccc4n3C)o2)c([N+](=O)[O-])c1,2.65%
7,O=C(O)c1cc(-c2ccc(/C=N/NC(=S)Nc3ccccc3)o2)ccc1Cl,10.1%
8,O=C(NCc1cccc(Cl)c1)c1ccc(S(=O)(=O)Nc2cccc(C(F)(F)F)c2)cc1,6.21%
9,CC1CCCCN1CCNC(=O)CN1C(=O)COc2ccccc21 (centres undefined),-1.43%
10,CCOc1ccc(/C=C(/NC(=O)c2ccc(Cl)cc2)C(=O)O)cc1OCC,-0.87%
11,CN(C(=O)CCc1nnc(Cc2ccc(-c3ccccc3)cc2)o1)C1CCOCC1,2.22%
12,O=C(NCCO)c1ccc2nc(-c3ccco3)c(-c3ccco3)nc2c1,5.04%
13,CCOc1cc(S(=O)(=O)NCCc2ccccc2C)c(OCC)cc1-n1cnnn1,1.72%
14,CCc1c(C)sc(NC(=O)c2ccco2)c1C(=O)N1CCOCC1,13.4% (active)
15,Cc1ccc(NC(=O)NCc2c(C)nn(C)c2C)cc1Cl,2.69%
16,CC1=C(C(=O)Nc2ccccn2)C(c2ccc(Cl)cc2)NC(=S)N1 (centres undefined),2.47%
17,CCOC(=O)C1(C)C=C(Nc2ccc(NC(C)=O)cc2)C(=O)N1c1ccc(NC(C)=O)cc1 (centres undefined),14.8% (active)
18,O=c1c(C(c2ccccc2)c2c(O)nc3n(c2=O)CCS3)c(O)nc2n1CCS2,3.94%
19,Cn1cnc([N+](=O)[O-])c1Oc1ccc2ccccc2c1,-3.73%
20,COc1cc(C(=O)N2CCN=C2c2ccccc2)cc(OC)c1OC,-4.46%
21,COc1ccc(NC(=O)CN2CCN(CC(=O)Nc3ccccc3F)CC2)cc1OC,-7.08%
22,COc1cccc(C(=O)CSc2nnc(-c3cccs3)o2)c1,4.7%
